From PubChem
tim23-1 inh: growth inhibitors of tim23-1 mutant yeast, primary screen, luminescence, uHTS; S. cerevisiae tim23-1 growth, BacTiter-Glo luminescence, 24 h; inhibition, % at 20 µM; 330,000 compounds, 1.3% hits;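 active = growth inhibition of the mutant yeast at or above 50%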;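 note: temperature-sensitive mutant grown at 25 °C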
NLRP3 yeast inh: NALP3 inflammasome inhibitors in reconstituted yeast, primary screen, luminescence, uHTS | AID 2825, 2010 | inhibition, % at 10 µM | Yeast reconstituted NLRP3/ASC/caspase-1, beta-gal luminescence, 24 h | 330,000 compounds, 0.39% hits;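 active = inhibition of 50% or more; inactive = inhibition below 50%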
tim10-1 inh: growth inhibitors of tim10-1 mutant yeast, primary screen, luminescence, uHTS | 330,000 compounds, 2.2% hits | inhibition, % at 20 µM | S. cerevisiae tim10-1 ts strain growth, BacTiter-Glo, 24 h;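 active = inhibition of at least 40%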;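 note: mutant grown at 25 °C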
PfHsp90 set2: growth inhibition of PfHsp90-expressing yeast, primary screen, antimalarial PfHsp90 inhibitor project, S. cerevisiae, BacTiter-Glo luminescence, single point, set 2; BacTiter-Glo ATP, 48 h; yeast lacking PDR1 and PDR3 efflux regulators; inhibition, % at 9.4 µM; 310,000 compounds, 0.32% hits;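 active = every replicate shows inhibition above about 80%, whatever the replicate mean, limit read from the data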
SKKanGAS inh: S. pyogenes SKKanGAS growth inhibitors in kanamycin, primary screen, streptokinase expression inhibitor project, SKKanGAS strain, BacTiter-Glo luminescence; 6 h; 300,000 compounds, 1.3% hits; AID 1662, 2009; inhibition, % at 7.5 µM;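 active = mean replicate score, as percent of positive control median, at least 50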;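 note: strain carries kanamycin resistance gene driven by streptokinase promoter and grows in 40 µg/ml kanamycin; loss of luminescence reflects streptokinase promoter inhibition or plain growth inhibition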
TIM10 inh: growth inhibitors of isogenic TIM10 control yeast, primary screen, counter-screen for tim10-1 yeast inhibitor project, luminescence, uHTS. inhibition, % at 10 µM. S. cerevisiae TIM10 strain growth, BacTiter-Glo luminescence, 24 h. 330,000 compounds, 1.4% hits;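 active = inhibition of 40% or more at the single tested concentration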;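 note: wild-type TIM10 isogenic control strain grown at permissive 25 °C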
tim10-1 conf: growth inhibitors of tim10-1 mutant yeast, confirmation, single concentration, luminescence, S. cerevisiae; shares compounds with tim10-1 inh; S. cerevisiae tim10-1 ts strain growth, BacTiter-Glo, 24 h; inhibition, % at 20 µM; 7,400 compounds, 56% hits;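 active = inhibition of yeast growth at or above a set limit in either of two repeat tests at 20 µM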;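 note: tim10-1 mutant grown at permissive 25 °C to find synthetic lethal compounds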
TIM10 conf: growth inhibitors of wild-type TIM10 yeast, confirmation, counter-screen for tim10-1 synthetic lethality project, single concentration, luminescence, S. cerevisiae; shares compounds with TIM10 inh; inhibition, % at 10 µM; 4,600 compounds, 63% hits; S. cerevisiae tim10 strain growth, BacTiter-Glo luminescence, 24 h;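 active = inhibition of yeast growth at or above a set limit in either of two replicates at 10 µM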; note: this counterscreen used the strain with wild-type TIM10
Large screens that a line does not name were inactive (follow-up assays come after a bar, where shown). Most compounds without a hit are left out; they make up all but 4.6% or so of the library.

CCOC(=O)C1NN=C(C(=O)c2ccccc2)C1c1ccccc1 (configuration not stated)	none
COc1ccc(CC(=O)O/N=C(\N)Cc2cccc3ccccc23)cc1	tim10-1 inh 44.1, TIM10 inh 47.7 | tim10-1 conf 49.9 | TIM10 conf 53.0
Nc1nc(-c2ccc(Br)s2)c(Br)s1	tim10-1 inh 53.9, TIM10 inh 51.5 | tim10-1 conf 35.8 | TIM10 conf inactive
Cn1cc(-c2nc3ccccc3[nH]2)c2ccccc21	tim10-1 inh 41, TIM10 inh 71 | tim10-1 conf inactive | TIM10 conf inactive
O=C(c1cc2cc(Cl)ccc2[nH]1)N1CCN(C(=O)c2ccco2)CC1	none
CCC(=O)N1CCc2cc(S(=O)(=O)CCC(=O)N(C)c3ccc(OC)cc3)ccc21	none
CN(C)CCCN(C(=O)c1cccs1)c1nc2cc3c(cc2s1)OCO3	none
Cc1cccc(OCc2nnc(SCC(=O)c3c(N)n(C4CC4)c(=O)[nH]c3=O)o2)c1	none (no result: SKKanGAS inh)
Cc1cccc(C)c1N=Cc1c(O)n(-c2nccs2)c(=O)c2ccccc12	tim10-1 inh 46, TIM10 inh 55 | tim10-1 conf 41 | TIM10 conf inactive
O=C(CN(CC1CCCO1)C(=O)CNS(=O)(=O)c1ccc(F)cc1)NC1CCCC1 (configuration not stated)	none
Cc1nnc(-c2cccc(Br)c2)c2cn(-c3ccccc3Cl)nc12	tim10-1 inh 51, TIM10 inh 51 | tim10-1 conf 39 | TIM10 conf 50
CCc1cccc2c(C(=O)COC(=O)c3ccc([N+](=O)[O-])s3)c[nH]c12	tim10-1 inh 64, PfHsp90 set2 inconclusive, SKKanGAS inh 100, TIM10 inh 74 | tim10-1 conf inactive | TIM10 conf 76
S=C(N/N=C/c1ccc2c(c1)OCO2)NC1CC2CCC1C2 (configuration not stated)	none
N/C(=N\OC(=O)Cc1cccc2ccccc12)c1ccccn1	tim10-1 inh 60.4, TIM10 inh 43.3 | tim10-1 conf 49.0 | TIM10 conf 38.3
CC1CCN(S(=O)(=O)c2cc(Br)cc(C(=O)NC3=NCCS3)c2)CC1	tim10-1 inh 46, TIM10 inh 41 | tim10-1 conf 32 | TIM10 conf 40
Cc1ccc(NC(=O)Cn2sc3nc(C)cc(C)c3c2=O)c(Cl)c1	tim10-1 inh 86, TIM10 inh 81 | tim10-1 conf 92 | TIM10 conf 96
COc1ccc(Br)cc1CN1CCSCC1	none
COc1ccc(CCNC(=O)c2ccc3c(c2)OCCO3)cc1	none
CN1/C(=C\C(=O)Nc2cccc(Cl)c2)C(C)(C)c2ccccc21	tim10-1 inh 40.5, TIM10 inh 40.5 | tim10-1 conf 34.0 | TIM10 conf 42.9
Cc1ccc(C)c(N2N=C(C(=O)Nc3cccnc3)CCC2=O)c1	none (no result: SKKanGAS inh)
CN(/C=C/C(=C\C=[N+](C)c1ccccc1)OCCCS(=O)(=O)[O-])c1ccccc1	none (no result: PfHsp90 set2)
Cc1cc(=O)[nH]c(SCc2ccccc2)n1	none
COc1ccc(Cn2c(SCc3ccc(C)cc3)nc3cc(OC)c(OC)cc3c2=N)cc1Cl	tim10-1 inh 90, SKKanGAS inh 102, TIM10 inh 62 | tim10-1 conf 87 | TIM10 conf inactive
NC(=O)NOCc1ccccc1	none
CC1=CC(C)(C)N2C(=O)C3(SCC(=O)N3c3ccc(F)cc3)c3cc(C)cc1c32 (configuration not stated)	tim10-1 inh 46, TIM10 inh 41 (no result: PfHsp90 set2) | tim10-1 conf inactive | TIM10 conf 37
N#CCCN=C(NS(=O)(=O)c1ccccc1)c1ccccc1	none
Cc1ccc(C(=O)Nc2ccc(NC(=O)c3cccs3)cc2)cc1[N+](=O)[O-]	none
COc1ccc(C(=O)NNC(=S)Nc2ccccc2)cc1	none
COCCn1c(SC(C)C(=O)NCC2CCCO2)nc2sc3c(c2c1=O)CCC3 (configuration not stated)	none
O=C(Nc1ccc(NC(=O)c2ccc3c(c2)OCCO3)cc1)c1ccccc1	none
COCn1c(=O)c2c(nc(SC3=NCCS3)n2Cc2ccccc2C)n(COC)c1=O	tim10-1 inh 47.1, TIM10 inh 42.8 | tim10-1 conf inactive | TIM10 conf 35.0
CCSc1nnc(NC(=O)c2nc(-c3ccccc3)n(-c3ccccc3)n2)s1	tim10-1 inh 55, SKKanGAS inh 63, TIM10 inh 51 | tim10-1 conf 52 | TIM10 conf inactive
COc1ccc(OCC(=O)O/N=C(\N)Cc2ccc(Cl)cc2)cc1	tim10-1 inh 62.3, TIM10 inh 54.1 | tim10-1 conf 57.7 | TIM10 conf inactive
CCOc1ccc(NC(=S)N(Cc2ccc(N(C)C)cc2)Cc2ccco2)cc1	tim10-1 inh 52, TIM10 inh 46 | tim10-1 conf 43 | TIM10 conf 36
CC1=C(C(=O)Nc2ccccc2)C(c2cccnc2)n2ncnc2N1 (configuration not stated)	none
O=C(Oc1ccc(/C=N/O)cc1)c1ccccc1Cl	tim10-1 inh 52, TIM10 inh 57 | tim10-1 conf 45 | TIM10 conf inactive
N#Cc1ccc(COC(=O)C2CC(=O)N(CCc3ccccc3)C2)cc1 (configuration not stated)	none (no result: SKKanGAS inh)
COc1ccc(OC)c(-c2cc(C3CCN(C(=O)OC(C)(C)C)CC3)[nH]n2)c1	none | tim10-1 conf inactive
Cn1cc(C(=O)Nc2ccc(Cl)c(Cl)c2)cn1	none
CCOC(=O)C1(CCCc2ccccc2)CCN(Cc2ccn[nH]2)CC1	none
O=[N+]([O-])c1nn(-c2ccc3c(c2)OCCO3)n(O)c1=NC1CCCCC1	tim10-1 inh 56, TIM10 inh 49 (no result: PfHsp90 set2) | tim10-1 conf 46 | TIM10 conf 43
CCOC(=O)CN(C)Cc1cn(C)nc1-c1ccc(Oc2ccccc2)cc1	none
C=C1C(=O)O[C@@H]2[C@H]3O[C@]3(C)CC/C=C(\C)CC[C@@H]12	tim10-1 inh 53.9, TIM10 inh 48.7 (no result: SKKanGAS inh) | tim10-1 conf 37.7 | TIM10 conf 53.1
O=C(Nc1ccccc1N1CCOCC1)c1ccco1	none
O=C(NCc1ccccc1)c1cccc(COc2cccc(Cl)c2)c1	tim10-1 inh 45, TIM10 inh 43 | tim10-1 conf 40 | TIM10 conf 34
Cn1c2ccccc2c(=O)c2c(=O)n(-c3ccccc3)c(-c3ccc(C(C)(C)C)cc3)nc21	tim10-1 inh 48, TIM10 inh 82 | tim10-1 conf inactive | TIM10 conf inactive
CCN1CCN(Cc2ccc(NC(=O)c3cc(NC(=O)c4ccc5n[nH]nc5c4)cc(OC)c3)cc2C(F)(F)F)CC1	none
CC(O)(CS(=O)(=O)Cc1ccc(Cl)cc1)C(=O)Nc1cccc(C(F)(F)F)c1 (configuration not stated)	none
